Experiments:
U-2932 [1] = assay: growth inhibition by drug alone (1 - RLU/untreated control) (fraction); higher = stronger inhibition; conditions: 177Lu-lilotomab satetraxetan 0 ug/ml
In short: (§1)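 RIVA or U-2932 cells, untreated or pretreated 18 h with a radiolabelled anti-CD37 antibody conjugate (~600 MBq/mg; 0.5 µg/ml RIVA, 1 µg/ml U-2932), were washed and seeded at 3,000 cells/well on plates pre-printed with the Selleck Cambridge Cancer Compound library. Doses were 10/100 nM (RIVA) or 10/1,000 nM (U-2932). RealTime-Glo luminescence was read daily from day 3 after 1 h at 37°C. Growth inhibition is 1 − RLU/mean of 48 untreated no-drug wells per plate.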

RIVA [2] = assay: as above; conditions: 177Lu-lilotomab satetraxetan 0 ug/ml
In short: as §1

U-2932 [3] = assay: growth inhibition by drug plus 177Lu-lilotomab satetraxetan (1 - RLU/untreated control) (fraction); higher = stronger inhibition; conditions: 177Lu-lilotomab satetraxetan 1 ug/ml
In short: as §1

RIVA [4] = assay: as above; conditions: 177Lu-lilotomab satetraxetan 0.5 ug/ml
In short: as §1

Structure (SMILES)	growth inhibition by drug alone (U-2932 [1]; 10 nM, time (day): 3)	growth inhibition by drug alone (U-2932 [1]; 10 nM, time (day): 4)	growth inhibition by drug alone (U-2932 [1]; 10 nM, time (day): 5)	growth inhibition by drug alone (U-2932 [1]; 10 nM, time (day): 6)	growth inhibition by drug alone (U-2932 [1]; 1000 nM, time (day): 3)	growth inhibition by drug alone (U-2932 [1]; 1000 nM, time (day): 4)	growth inhibition by drug alone (U-2932 [1]; 1000 nM, time (day): 5)	growth inhibition by drug alone (U-2932 [1]; 1000 nM, time (day): 6)	growth inhibition by drug alone (RIVA [2]; 10 nM, time (day): 3)	growth inhibition by drug alone (RIVA [2]; 10 nM, time (day): 4)	growth inhibition by drug alone (RIVA [2]; 10 nM, time (day): 5)	growth inhibition by drug alone (RIVA [2]; 10 nM, time (day): 6)	growth inhibition by drug alone (RIVA [2]; 100 nM, time (day): 3)	growth inhibition by drug alone (RIVA [2]; 100 nM, time (day): 4)	growth inhibition by drug alone (RIVA [2]; 100 nM, time (day): 5)	growth inhibition by drug alone (RIVA [2]; 100 nM, time (day): 6)	growth inhibition by drug plus 177Lu-lilotomab satetraxetan (U-2932 [3]; 10 nM, time (day): 3)	growth inhibition by drug plus 177Lu-lilotomab satetraxetan (U-2932 [3]; 10 nM, time (day): 4)	growth inhibition by drug plus 177Lu-lilotomab satetraxetan (U-2932 [3]; 10 nM, time (day): 5)	growth inhibition by drug plus 177Lu-lilotomab satetraxetan (U-2932 [3]; 10 nM, time (day): 6)	growth inhibition by drug plus 177Lu-lilotomab satetraxetan (U-2932 [3]; 1000 nM, time (day): 3)	growth inhibition by drug plus 177Lu-lilotomab satetraxetan (U-2932 [3]; 1000 nM, time (day): 4)	growth inhibition by drug plus 177Lu-lilotomab satetraxetan (U-2932 [3]; 1000 nM, time (day): 5)	growth inhibition by drug plus 177Lu-lilotomab satetraxetan (U-2932 [3]; 1000 nM, time (day): 6)	growth inhibition by drug plus 177Lu-lilotomab satetraxetan (RIVA [4]; 10 nM, time (day): 3)	growth inhibition by drug plus 177Lu-lilotomab satetraxetan (RIVA [4]; 10 nM, time (day): 4)	growth inhibition by drug plus 177Lu-lilotomab satetraxetan (RIVA [4]; 10 nM, time (day): 5)	growth inhibition by drug plus 177Lu-lilotomab satetraxetan (RIVA [4]; 10 nM, time (day): 6)	growth inhibition by drug plus 177Lu-lilotomab satetraxetan (RIVA [4]; 100 nM, time (day): 3)	growth inhibition by drug plus 177Lu-lilotomab satetraxetan (RIVA [4]; 100 nM, time (day): 4)	growth inhibition by drug plus 177Lu-lilotomab satetraxetan (RIVA [4]; 100 nM, time (day): 5)	growth inhibition by drug plus 177Lu-lilotomab satetraxetan (RIVA [4]; 100 nM, time (day): 6)
CCOc1ccn(-c2ccc(F)cc2)c(=O)c1C(=O)Nc1ccc(Oc2ccnc(N)c2Cl)c(F)c1	0.143	0.12	-0.0713	-0.014	0.036	0.0178	-0.127	-0.209	0.0958	0.084	0.0356	-0.0223	-0.0283	0.013	-0.000157	-0.0616	0.12	0.152	0.188	0.258	0.0517	0.106	0.162	0.259	0.626	0.638	0.657	0.657	0.445	0.512	0.523	0.514
Nc1nccc(-c2ccc3noc(-c4ccc(Cl)cc4)c3c2)n1 [PIM-1 Inhibitor 2]	0.154	0.0795	7.17e-05	-0.0865	0.121	0.133	0.0739	0.0111	0.115	0.126	0.0578	-0.0926	0.116	0.161	0.123	0.0468	0.0725	0.102	0.129	0.208	0.106	0.208	0.188	0.253	0.465	0.59	0.607	0.604	0.451	0.536	0.524	0.507
CS(=O)(=O)N1CCc2c(-c3cnc(N)nc3)nc(N3CCOCC3)nc21	0.149	0.108	-0.0352	-0.0152	0.351	0.362	0.336	0.366	0.14	0.0286	-0.0356	-0.278	0.291	0.165	0.108	0.0361	0.0821	0.0867	0.0957	0.135	0.216	0.214	0.223	0.326	0.395	0.499	0.537	0.543	0.451	0.434	0.439	0.428
N#Cc1ccc(C(c2ccc(C#N)cc2)n2cncn2)cc1 [Letrozole]	-0.0916	-0.0615	-0.0521	0.00419	-0.0775	-0.0542	-0.0553	-0.0728	-0.194	-0.245	-0.249	-0.307	-0.0878	-0.169	-0.207	-0.242	-0.121	-0.0795	-0.0651	0.00121	-0.131	-0.067	-0.0375	0.0441	0.418	0.498	0.524	0.535	0.319	0.397	0.409	0.401
O=C(c1cc(Cc2n[nH]c(=O)c3ccccc23)ccc1F)N1CCN(C(=O)C2CC2)CC1 [Olaparib (AZD2281)]	0.0127	-0.023	-0.0205	0.0558	-0.0113	0.025	0.0248	0.0776	-0.144	-0.15	-0.137	-0.143	-0.228	-0.239	-0.25	-0.231	-0.0255	0.035	0.0896	0.188	0.0503	0.108	0.156	0.315	0.539	0.593	0.618	0.613	0.39	0.482	0.505	0.533
